Screening data (PubChem BioAssay)
Shown are actives, neighbours in structure and some others; about 6.8% of the full set was active somewhere.
C diff growth: blocks growth of Clostridium difficile; Clostridium difficile clinical isolate growth, OD600, 24 h; stronger effect = lower value; actives 0.25% (n = 86,000); AID 1259249; growth activity, negative = inhibition, % at 16 µg/mL (by protocol);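 active = mean growth activity at or below -80% and every replicate also at or below -80%; inconclusive = mean at or below -80% but some replicate above -80%; inactive = mean growth activity above -80%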;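 also: 0% = DMSO wells and -100% = levofloxacin 16 µg/mL wells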
Pf Dd2 growth: blocks growth of Plasmodium falciparum Dd2 parasites | P. falciparum Dd2 growth, SYBR Green, 72 h; stronger effect = lower value | activity change, % at 10 µM | actives 2.3% (n = 94,000); in the data active = activity change below about -80%; inconclusive = no clear call, values can overlap the other calls
T cruzi growth-1: blocks T. cruzi growth in NIH3T3 culture; T. cruzi beta-gal in NIH3T3, GalScreen luminescence, 90 h; inhibition, % at 8.34 µM; actives 5.9% (n = 77,000); AID 624255;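 active = mean inhibition above about 93%, with at least 55% of replicates each passing it, limit read from the data, passing the limit was not always enough; inconclusive = only one of those two conditions holds; inactive = neither condition holds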
T cruzi growth-2: inhibitors of T. cruzi proliferation; shares compounds with T cruzi growth-1; T. cruzi beta-gal in NIH3T3, GalScreen luminescence, 90 h; inhibition, % at 8.35 µM; actives 72% (n = 5,600);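 active = mean replicate inhibition above about 95% and at least 55% of replicates individually reaching it, limit read from the data; inconclusive = only one of the two criteria is met; inactive = neither criterion is met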
T cruzi growth-3: blocks T. cruzi growth in NIH3T3 host cells; shares compounds with T cruzi growth-1; T. cruzi beta-gal in NIH3T3, GalScreen luminescence, 90 h; inhibition, % at 2.09 µM; actives 21% (n = 5,600);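 active = mean inhibition above about 95%, with at least 55% of replicates also reaching it, limit read from the data; inconclusive = meets just one of the two conditions; inactive = meets neither condition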;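 also: plate controls were neutral control median for no effect and positive control median for full effect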
NIH3T3 tox: NIH/3T3 (mouse) viability loss; cytotoxicity (signal decrease), % at 8.35 µM; NIH/3T3 viability, CellTiter-Glo ATP luminescence, 90 h; actives 14% (n = 5,600); shares compounds with T cruzi growth-1; AID 651742;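 active = mean signal decrease across replicates above about 35% based on untreated-well scatter, with enough replicates individually passing, limit read from the data; inconclusive = no rule stated though some were filed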;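 also: 0% = median of neutral control wells and 100% = median of positive control wells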
3T3 cytotox 2: kills mouse NIH/3T3 fibroblasts; shares compounds with T cruzi growth-1; NIH/3T3 viability, CellTiter-Glo ATP luminescence, 90 h; inhibition, % at 24.9 µM; actives 56% (n = 5,600); AID 651744;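 active = mean loss of cell viability signal at or above a set limit, and enough replicates individually reaching it; inconclusive = meets only the mean limit or only the replicate share; inactive = meets neither condition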;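 also: 0% = median of neutral control wells and 100% = median of positive control wells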
Starred values were filed as active, the others as inactive; ? = inconclusive; . = not tested or not shown.

SMILES	C diff growth	Pf Dd2 growth	T cruzi growth-1	T cruzi growth-2	T cruzi growth-3	NIH3T3 tox	3T3 cytotox 2
O=C(NC1CCCC1)N1CCCCN2[C@@H](CO)[C@@H](c3ccc(-c4ccncc4)cc3)[C@@H]2C1	20	8	105*	97*	42	11	-9
COc1ccccc1CNC(=O)C[C@H]1CC[C@H]2[C@@H](COC[C@@H](O)CN2Cc2ccccc2)O1	2	12	.	.	.	.	.
O=C(Nc1ccc(F)cc1)N1CCCCN2[C@H](CO)[C@H](c3ccc(C#CC4CC4)cc3)[C@H]2C1	54	-40	70	.	.	.	.
O=C(C[C@H]1C=C[C@H](NC(=O)C2CCOCC2)[C@@H](CO)O1)Nc1ccccc1	3	11	.	.	.	.	.
C[C@H](CO)N1C[C@H](C)[C@@H](CN(C)C(=O)Nc2cccc3ccccc23)OCCCC[C@H](C)Oc2ccc(NC(=O)Nc3ccccc3)cc2C1=O	0	12	55	.	.	.	.
C[C@@H]1CN([C@H](C)CO)C(=O)c2cc(NS(=O)(=O)c3ccc(F)cc3)ccc2O[C@H]1CN(C)S(=O)(=O)c1ccc(Cl)cc1	-6	-12	30	.	.	.	.
COc1ccc(CN(C)C[C@H]2Oc3ccc(NS(=O)(=O)c4ccc(F)cc4)cc3CC(=O)N([C@H](C)CO)C[C@@H]2C)cc1	2	-4	.	.	.	.	.
O=C(Nc1ccc(Cl)cc1)N[C@@H]1CC[C@H](CCn2cc(C3(O)CCCC3)nn2)O[C@@H]1CO	.	-67	49	.	.	.	.
O=C(NCC[C@@H]1CC[C@@H](NS(=O)(=O)c2cccc(F)c2)[C@H](CO)O1)C1CCC1	0	-9	.	.	.	.	.
COc1ccc(NC(=O)Nc2ccc3c(c2)C(=O)N([C@H](C)CO)C[C@@H](C)[C@H](CN(C)Cc2ccc(Cl)c(Cl)c2)OCCCC[C@H](C)O3)cc1	-6	-62	121*	93	107*	9	17
C[C@@H]1CN([C@@H](C)CO)C(=O)c2cc(NC(=O)C3CCCCC3)ccc2O[C@@H](C)CCCCO[C@@H]1CN(C)Cc1ccc(C(F)(F)F)cc1	6	-13	?	104*	105*	2	7
C[C@H]1CN([C@@H](C)CO)S(=O)(=O)c2ccc(C#CCN(C)C)cc2O[C@H]1CN(C)Cc1ccccc1F	-1	-45	100*	96*	45	8	34*
C[C@@H]1CN([C@@H](C)CO)C(=O)c2cc(NC(=O)Nc3ccc(C(F)(F)F)cc3)ccc2O[C@@H](C)CCCCO[C@H]1CN(C)C	13	15	14	.	.	.	.
C[C@H](CO)N1C[C@H](C)[C@H](CN(C)C(=O)C2CCCCC2)Oc2ncc(/C=C/c3ccccc3)cc2C1=O	-6	?	85	.	.	.	.
CCC(=O)N(C)C[C@H]1Oc2cc(C#CC(C)C)ccc2S(=O)(=O)N([C@H](C)CO)C[C@@H]1C	-1	-14	45	.	.	.	.
O=C(Nc1ccccc1)N1CCCCN2[C@H](CO)[C@@H](c3ccc(C#Cc4ccccc4)cc3)[C@@H]2C1	56	9	109*	89	103*	?	104*
C[C@@H]1CCCCO[C@H](CN(C)Cc2ccc(C(=O)O)cc2)[C@H](C)CN([C@H](C)CO)C(=O)c2cc(NC(=O)Nc3ccc(C(F)(F)F)cc3)ccc2O1	-4	-46	45	.	.	.	.
Cc1ccc(-c2ccc3c(c2)O[C@@H](CN(C)Cc2ccccc2)[C@H](C)CN([C@@H](C)CO)S3(=O)=O)cc1	17	-54	116*	99*	104*	37*	104*
CN(C)CC(=O)N1[C@H](C#N)[C@H](c2ccc(C#CC3CCCC3)cc2)[C@@H]1CO	25	-31	75	.	.	.	.
COCCNC(=O)C[C@H]1CC[C@H]2[C@@H](COc3ccc(NC(=O)COC)cc3C(=O)N2C)O1	-5	11	18	.	.	.	.
COc1ccc(S(=O)(=O)Nc2ccc3c(c2)C(=O)N([C@@H](C)CO)C[C@@H](C)[C@H](CN(C)S(=O)(=O)c2ccc(OC)cc2)OCCCC[C@@H](C)O3)cc1	5	-47	?	108*	69	6	23
C[C@H]1CCCCO[C@@H](CN(C)C(=O)Nc2ccc3c(c2)OCO3)[C@@H](C)CN([C@@H](C)CO)C(=O)c2cc(NC(=O)Nc3ccc(C(F)(F)F)cc3)ccc2O1	6	-59	82	.	.	.	.
COc1ccccc1C#Cc1ccc2c(c1)O[C@H](CN(C)Cc1cncnc1)[C@@H](C)CN([C@@H](C)CO)S2(=O)=O	-1	-37	117	.	.	.	.
O=C(C[C@H]1CC[C@H]2[C@@H](COC[C@H](O)CN2C(=O)Nc2ccc(Cl)c(Cl)c2)O1)NCc1ccccc1	.	-1	51	.	.	.	.
CC(C)NC(=O)Nc1ccc2c(c1)C(=O)N([C@@H](C)CO)C[C@H](C)[C@@H](CN(C)S(=O)(=O)c1cccs1)OCCCC[C@@H](C)O2	2	.	.	.	.	.	.
SMILES	C diff growth	Pf Dd2 growth	T cruzi growth-1	T cruzi growth-2	T cruzi growth-3	NIH3T3 tox	3T3 cytotox 2
CCCN1C[C@@H](C)[C@@H](OC)CN(C)C(=O)c2ccc(NC(=O)C3CCC3)cc2OC[C@H]1C	.	-3	2	.	.	.	.
N#C[C@H]1[C@@H](c2ccc(-c3ccc(F)cc3)cc2)[C@H](CO)N1C(=O)Cc1ccccc1	6	-7	?	106*	61	17	77*
COc1ccc(S(=O)(=O)N(C)C[C@H]2OCCCC[C@@H](C)Oc3ccc(NS(=O)(=O)c4ccccc4)cc3C(=O)N([C@H](C)CO)C[C@H]2C)cc1	-11	.	115*	108*	64	7	-3
C[C@H](CO)N1C[C@H](C)[C@H](CN(C)C)OCCCC[C@H](C)Oc2ccc(NS(=O)(=O)c3ccccc3)cc2C1=O	-4	13	69	.	.	.	.
COc1ccc(NC(=O)Nc2ccc3c(c2)C(=O)N([C@H](C)CO)C[C@@H](C)[C@H](CN(C)C(=O)Nc2ccc4c(c2)OCO4)OCCCC[C@@H](C)O3)cc1	5	-42	117*	111*	64	9	17
N#Cc1ccc(-c2ccc3c(c2)[C@@H]2[C@@H](CCN2C(=O)Cc2ccccc2)[C@@H](CO)N3)cc1	0	-60	98*	100*	100*	8	40*
Cc1ccccc1S(=O)(=O)N[C@H]1CC[C@H](CCn2cc(-c3ccccc3)nn2)O[C@@H]1CO	-1	12	8	.	.	.	.
CN1c2ccc(-c3ccccc3)cc2[C@@H]2[C@@H](CCN2C(=O)c2ccc3c(c2)OCO3)[C@H]1CO	-11	6	106*	105*	108*	9	30*
COc1ccc(CN(C)C[C@H]2OCCCC[C@@H](C)Oc3ccc(NS(=O)(=O)c4ccc(OC)cc4)cc3C(=O)N([C@H](C)CO)C[C@@H]2C)cc1	-5	-25	-21	.	.	.	.
